Test results as given in the supplement of paper PMC11732987, “Enantioselective OTUD7B fragment discovery through chemoproteomics screening and high-throughput optimisation” (Communications Chemistry, 2025).

Assays:
Experiment in all cases: log2 ratio of Biotin-Ahx-Ub-VS probe labelling (fragment/DMSO); higher = less target engagement (more negative = stronger competition), active = hit call of the paper (q ≤ 0.05, log2 ratio ≤ -1)
Conditions in all cases: compound concentration: 200 uM; treatment time: 3 h
USP9X = USP9X (UniProt Q93008)
Chain of USP9X (Q93008 whole entry, the tested form may be a part): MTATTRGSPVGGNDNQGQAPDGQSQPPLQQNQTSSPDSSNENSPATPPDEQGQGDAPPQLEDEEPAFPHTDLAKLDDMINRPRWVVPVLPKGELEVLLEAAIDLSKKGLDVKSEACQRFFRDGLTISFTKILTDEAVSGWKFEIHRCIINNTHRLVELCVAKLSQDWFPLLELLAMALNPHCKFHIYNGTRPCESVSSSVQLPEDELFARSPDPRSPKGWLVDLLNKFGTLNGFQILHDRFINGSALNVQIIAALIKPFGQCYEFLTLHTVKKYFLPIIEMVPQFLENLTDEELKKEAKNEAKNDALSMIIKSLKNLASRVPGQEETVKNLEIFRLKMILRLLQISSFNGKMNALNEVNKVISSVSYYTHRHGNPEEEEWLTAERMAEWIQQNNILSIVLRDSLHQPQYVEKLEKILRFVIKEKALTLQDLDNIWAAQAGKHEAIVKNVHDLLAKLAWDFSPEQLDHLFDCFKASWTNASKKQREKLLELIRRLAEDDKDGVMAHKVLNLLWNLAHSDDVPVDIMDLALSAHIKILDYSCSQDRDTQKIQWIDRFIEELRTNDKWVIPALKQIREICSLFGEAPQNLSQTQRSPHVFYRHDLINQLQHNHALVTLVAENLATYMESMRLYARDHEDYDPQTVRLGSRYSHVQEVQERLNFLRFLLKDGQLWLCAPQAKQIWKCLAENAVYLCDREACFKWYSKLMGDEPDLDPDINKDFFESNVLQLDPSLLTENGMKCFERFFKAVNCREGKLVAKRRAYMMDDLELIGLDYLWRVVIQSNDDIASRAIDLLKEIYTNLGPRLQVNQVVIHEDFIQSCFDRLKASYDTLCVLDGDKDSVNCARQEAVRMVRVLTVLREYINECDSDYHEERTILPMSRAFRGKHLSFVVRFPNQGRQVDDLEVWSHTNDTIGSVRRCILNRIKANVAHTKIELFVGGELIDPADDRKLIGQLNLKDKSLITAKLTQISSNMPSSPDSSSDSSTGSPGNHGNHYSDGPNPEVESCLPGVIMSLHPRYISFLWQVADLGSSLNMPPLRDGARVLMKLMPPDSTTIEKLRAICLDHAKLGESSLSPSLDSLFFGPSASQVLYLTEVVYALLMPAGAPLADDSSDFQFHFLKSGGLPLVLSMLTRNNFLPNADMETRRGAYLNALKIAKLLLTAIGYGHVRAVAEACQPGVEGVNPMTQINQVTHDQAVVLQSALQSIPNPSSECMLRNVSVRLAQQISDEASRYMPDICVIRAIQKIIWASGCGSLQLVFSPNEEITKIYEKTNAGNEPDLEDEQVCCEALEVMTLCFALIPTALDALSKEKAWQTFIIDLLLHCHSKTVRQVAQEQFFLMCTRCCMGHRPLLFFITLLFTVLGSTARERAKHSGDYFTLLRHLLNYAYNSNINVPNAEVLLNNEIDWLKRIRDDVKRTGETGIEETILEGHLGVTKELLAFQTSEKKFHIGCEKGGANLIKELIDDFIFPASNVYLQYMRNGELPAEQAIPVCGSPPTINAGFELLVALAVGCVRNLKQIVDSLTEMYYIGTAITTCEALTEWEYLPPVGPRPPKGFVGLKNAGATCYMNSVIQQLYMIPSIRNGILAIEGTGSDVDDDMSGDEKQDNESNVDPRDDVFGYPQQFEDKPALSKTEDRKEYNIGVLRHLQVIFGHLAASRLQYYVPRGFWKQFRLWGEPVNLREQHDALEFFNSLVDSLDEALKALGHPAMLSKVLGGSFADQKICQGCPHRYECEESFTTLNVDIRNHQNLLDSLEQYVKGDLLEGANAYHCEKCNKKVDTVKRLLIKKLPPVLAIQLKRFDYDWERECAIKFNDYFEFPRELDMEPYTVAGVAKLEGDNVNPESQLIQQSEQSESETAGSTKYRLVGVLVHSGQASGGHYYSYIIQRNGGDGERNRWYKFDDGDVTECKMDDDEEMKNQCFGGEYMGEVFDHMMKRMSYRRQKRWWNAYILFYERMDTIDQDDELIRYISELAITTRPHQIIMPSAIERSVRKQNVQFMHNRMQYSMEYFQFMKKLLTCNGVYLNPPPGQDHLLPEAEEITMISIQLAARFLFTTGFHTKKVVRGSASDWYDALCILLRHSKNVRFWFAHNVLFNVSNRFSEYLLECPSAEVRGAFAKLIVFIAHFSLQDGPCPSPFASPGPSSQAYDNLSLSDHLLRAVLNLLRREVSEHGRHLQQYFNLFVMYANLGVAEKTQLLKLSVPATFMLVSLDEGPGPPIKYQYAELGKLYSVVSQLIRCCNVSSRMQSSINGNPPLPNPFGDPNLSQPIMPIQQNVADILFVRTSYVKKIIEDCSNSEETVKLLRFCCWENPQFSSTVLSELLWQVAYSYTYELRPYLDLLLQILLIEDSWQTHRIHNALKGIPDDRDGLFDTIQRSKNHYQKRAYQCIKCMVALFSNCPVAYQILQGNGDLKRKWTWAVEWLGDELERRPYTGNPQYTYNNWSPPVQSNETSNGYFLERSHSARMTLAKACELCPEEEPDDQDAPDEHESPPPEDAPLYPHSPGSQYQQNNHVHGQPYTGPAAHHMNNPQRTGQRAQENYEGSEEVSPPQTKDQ
In short: (§1)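 Using Biotin-Ahx-Ub-VS at 0.5 µM final for 1 h, DUBs were labelled in HEK293T lysate (495 µg per sample) that had first been treated in triplicate with fragment at 200 µM or vehicle for 3 h. NeutrAvidin enrichment, LysC and trypsin digestion and diaPASEF LC-MS/MS followed. Spectronaut label-free quantities were global-median-normalised. Values are average log2 fragment/vehicle ratios by unpaired t-test, using proteins with ≥2 unique peptides.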

UniProt O00487 = biological target: UniProt O00487
Chain of UniProt O00487 (O00487 whole entry): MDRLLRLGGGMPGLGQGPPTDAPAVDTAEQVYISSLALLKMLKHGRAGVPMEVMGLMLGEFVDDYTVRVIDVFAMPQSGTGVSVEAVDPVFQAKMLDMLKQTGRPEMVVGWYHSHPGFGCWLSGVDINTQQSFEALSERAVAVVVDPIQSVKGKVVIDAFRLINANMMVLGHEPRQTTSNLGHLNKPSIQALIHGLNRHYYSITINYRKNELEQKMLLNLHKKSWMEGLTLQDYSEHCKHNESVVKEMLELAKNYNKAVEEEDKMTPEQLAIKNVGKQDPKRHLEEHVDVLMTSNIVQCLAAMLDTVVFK
In short: as §1

UniProt O00507 = biological target: UniProt O00507
In short: as §1

UniProt P51784 = biological target: UniProt P51784
Chain of UniProt P51784 (P51784 whole entry): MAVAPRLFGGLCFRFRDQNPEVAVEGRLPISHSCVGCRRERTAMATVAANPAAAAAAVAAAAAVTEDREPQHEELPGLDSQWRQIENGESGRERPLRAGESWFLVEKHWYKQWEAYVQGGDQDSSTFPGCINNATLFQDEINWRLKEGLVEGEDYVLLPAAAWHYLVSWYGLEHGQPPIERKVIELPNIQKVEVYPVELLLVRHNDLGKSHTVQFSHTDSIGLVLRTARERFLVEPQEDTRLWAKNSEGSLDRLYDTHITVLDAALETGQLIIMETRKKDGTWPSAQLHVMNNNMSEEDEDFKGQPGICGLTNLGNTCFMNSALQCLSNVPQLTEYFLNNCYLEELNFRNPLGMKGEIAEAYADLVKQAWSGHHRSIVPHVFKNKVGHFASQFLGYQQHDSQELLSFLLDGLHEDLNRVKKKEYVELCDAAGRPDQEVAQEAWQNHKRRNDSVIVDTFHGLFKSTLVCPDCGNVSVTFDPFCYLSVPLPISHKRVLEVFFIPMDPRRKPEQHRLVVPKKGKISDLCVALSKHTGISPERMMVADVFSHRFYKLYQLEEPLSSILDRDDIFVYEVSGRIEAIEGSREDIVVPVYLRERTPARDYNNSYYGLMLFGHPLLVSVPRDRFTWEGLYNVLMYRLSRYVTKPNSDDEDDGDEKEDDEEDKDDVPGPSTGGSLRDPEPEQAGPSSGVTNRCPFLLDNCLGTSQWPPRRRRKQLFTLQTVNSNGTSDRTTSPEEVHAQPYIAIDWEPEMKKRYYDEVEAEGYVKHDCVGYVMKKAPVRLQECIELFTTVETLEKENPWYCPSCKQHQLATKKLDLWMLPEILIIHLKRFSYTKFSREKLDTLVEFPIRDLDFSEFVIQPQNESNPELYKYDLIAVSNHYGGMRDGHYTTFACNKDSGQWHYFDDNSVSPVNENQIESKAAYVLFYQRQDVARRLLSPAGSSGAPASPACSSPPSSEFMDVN
In short: as §1

UniProt Q5T2D3 = biological target: T1, UniProt Q5T2D3
T1 sequence (whole entry): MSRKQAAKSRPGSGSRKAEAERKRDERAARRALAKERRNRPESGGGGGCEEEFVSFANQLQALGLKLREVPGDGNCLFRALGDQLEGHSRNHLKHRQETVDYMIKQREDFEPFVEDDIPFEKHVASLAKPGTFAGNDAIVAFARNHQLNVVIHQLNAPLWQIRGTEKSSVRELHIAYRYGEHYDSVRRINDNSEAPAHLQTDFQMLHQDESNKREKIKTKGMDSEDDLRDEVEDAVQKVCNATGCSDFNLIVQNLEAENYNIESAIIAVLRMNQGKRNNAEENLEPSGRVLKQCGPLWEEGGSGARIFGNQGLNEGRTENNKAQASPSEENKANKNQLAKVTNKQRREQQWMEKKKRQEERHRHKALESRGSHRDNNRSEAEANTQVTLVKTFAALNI
In short: as §1

UniProt Q8TE49 = biological target: T2, UniProt Q8TE49
T2 sequence (whole entry): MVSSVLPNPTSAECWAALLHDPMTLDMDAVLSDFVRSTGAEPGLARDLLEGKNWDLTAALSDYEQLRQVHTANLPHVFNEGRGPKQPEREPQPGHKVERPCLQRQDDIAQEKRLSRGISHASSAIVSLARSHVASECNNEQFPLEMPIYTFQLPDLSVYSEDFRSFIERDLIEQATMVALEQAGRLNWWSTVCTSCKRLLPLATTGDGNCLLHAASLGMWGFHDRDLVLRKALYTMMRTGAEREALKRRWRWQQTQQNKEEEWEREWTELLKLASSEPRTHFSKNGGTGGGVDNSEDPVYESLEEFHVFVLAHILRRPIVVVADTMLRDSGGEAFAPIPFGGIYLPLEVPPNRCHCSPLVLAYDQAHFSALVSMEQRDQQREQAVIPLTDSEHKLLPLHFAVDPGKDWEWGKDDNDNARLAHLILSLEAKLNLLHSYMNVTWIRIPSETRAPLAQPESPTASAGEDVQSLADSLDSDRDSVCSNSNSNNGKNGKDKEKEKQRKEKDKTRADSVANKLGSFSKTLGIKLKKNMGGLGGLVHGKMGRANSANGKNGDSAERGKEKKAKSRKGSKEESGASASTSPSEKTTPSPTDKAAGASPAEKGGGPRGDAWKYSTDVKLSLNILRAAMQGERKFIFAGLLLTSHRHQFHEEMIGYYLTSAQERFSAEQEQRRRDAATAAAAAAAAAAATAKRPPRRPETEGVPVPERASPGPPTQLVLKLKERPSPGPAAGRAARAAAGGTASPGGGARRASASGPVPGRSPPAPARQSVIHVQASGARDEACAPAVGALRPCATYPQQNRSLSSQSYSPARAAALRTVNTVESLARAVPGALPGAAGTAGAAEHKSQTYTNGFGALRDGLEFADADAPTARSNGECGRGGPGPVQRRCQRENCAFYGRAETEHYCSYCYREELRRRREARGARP
In short: as §1

UniProt Q9P2H5 = biological target: T3, UniProt Q9P2H5
T3 sequence (whole entry): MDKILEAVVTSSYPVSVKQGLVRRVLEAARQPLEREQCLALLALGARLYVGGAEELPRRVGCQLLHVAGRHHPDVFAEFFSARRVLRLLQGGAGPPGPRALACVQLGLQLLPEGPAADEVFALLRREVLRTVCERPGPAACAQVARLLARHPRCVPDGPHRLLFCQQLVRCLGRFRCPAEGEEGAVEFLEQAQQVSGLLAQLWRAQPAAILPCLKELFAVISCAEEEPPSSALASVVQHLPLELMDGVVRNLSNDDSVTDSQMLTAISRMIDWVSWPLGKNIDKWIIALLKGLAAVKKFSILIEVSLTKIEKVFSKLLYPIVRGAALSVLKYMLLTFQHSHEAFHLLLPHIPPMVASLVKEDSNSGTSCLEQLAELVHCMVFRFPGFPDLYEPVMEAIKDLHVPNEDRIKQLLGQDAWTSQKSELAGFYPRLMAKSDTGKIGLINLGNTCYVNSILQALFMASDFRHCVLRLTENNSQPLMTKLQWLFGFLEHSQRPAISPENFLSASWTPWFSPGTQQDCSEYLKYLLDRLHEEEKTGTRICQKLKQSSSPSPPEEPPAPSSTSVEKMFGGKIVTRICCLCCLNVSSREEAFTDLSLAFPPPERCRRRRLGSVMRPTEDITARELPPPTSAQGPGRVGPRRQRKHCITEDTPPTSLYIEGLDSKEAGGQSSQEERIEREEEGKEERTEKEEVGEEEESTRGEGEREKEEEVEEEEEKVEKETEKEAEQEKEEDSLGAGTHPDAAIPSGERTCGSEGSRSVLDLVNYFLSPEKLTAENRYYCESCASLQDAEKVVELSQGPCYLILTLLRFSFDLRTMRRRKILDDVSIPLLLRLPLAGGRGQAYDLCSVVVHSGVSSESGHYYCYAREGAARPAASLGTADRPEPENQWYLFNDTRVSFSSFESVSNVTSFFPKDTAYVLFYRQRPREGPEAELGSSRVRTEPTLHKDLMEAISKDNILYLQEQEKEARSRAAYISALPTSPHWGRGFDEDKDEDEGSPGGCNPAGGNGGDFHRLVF
In short: as §1

UniProt Q9UGI0 = biological target: T4, UniProt Q9UGI0
T4 sequence (whole entry): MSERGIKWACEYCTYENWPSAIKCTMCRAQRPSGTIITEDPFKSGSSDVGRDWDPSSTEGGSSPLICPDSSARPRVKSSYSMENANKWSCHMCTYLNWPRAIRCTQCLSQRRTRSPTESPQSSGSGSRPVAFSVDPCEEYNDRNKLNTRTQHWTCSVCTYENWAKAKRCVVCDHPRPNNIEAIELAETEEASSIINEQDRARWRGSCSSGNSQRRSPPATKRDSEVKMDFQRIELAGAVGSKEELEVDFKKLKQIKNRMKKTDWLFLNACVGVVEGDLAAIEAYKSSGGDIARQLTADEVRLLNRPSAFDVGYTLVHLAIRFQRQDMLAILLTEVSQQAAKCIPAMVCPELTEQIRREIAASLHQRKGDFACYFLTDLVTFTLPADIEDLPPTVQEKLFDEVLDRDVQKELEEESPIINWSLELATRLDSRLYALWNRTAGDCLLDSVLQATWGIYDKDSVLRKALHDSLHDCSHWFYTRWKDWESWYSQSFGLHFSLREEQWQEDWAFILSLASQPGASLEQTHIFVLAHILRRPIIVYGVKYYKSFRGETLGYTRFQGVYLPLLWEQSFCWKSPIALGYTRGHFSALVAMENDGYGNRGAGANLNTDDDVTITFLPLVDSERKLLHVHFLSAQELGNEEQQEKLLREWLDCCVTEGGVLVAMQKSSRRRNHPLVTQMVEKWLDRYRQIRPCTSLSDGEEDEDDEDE
In short: as §1

YOD1 = biological target: T5, YOD1 (UniProt Q5VVQ6)
T5 sequence (whole entry): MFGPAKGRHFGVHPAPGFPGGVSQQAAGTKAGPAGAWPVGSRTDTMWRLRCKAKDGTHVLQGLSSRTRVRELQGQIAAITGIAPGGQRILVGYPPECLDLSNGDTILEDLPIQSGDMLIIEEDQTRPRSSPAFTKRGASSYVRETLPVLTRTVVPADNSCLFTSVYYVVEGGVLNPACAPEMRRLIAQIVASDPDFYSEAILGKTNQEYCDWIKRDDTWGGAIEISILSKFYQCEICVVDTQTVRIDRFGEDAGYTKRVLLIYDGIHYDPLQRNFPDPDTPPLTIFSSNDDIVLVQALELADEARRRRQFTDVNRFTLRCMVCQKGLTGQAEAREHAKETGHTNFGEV
In short: as §1

Measured: log2 ratio of Biotin-Ahx-Ub-VS probe labelling

Cc1nnc(C(NC(=O)CCl)c2ccccc2)n1C (centres undefined)
inactive: USP9X 0.432 | UniProt O00487 0.442 | UniProt O00507 1.12 | UniProt P51784 0.68 | UniProt Q5T2D3 0.343 | UniProt Q8TE49 0.469 | UniProt Q9P2H5 0.372 | UniProt Q9UGI0 0.693 | YOD1 0.747
